PubChem BioAssay (NCATS)
Results filed as inconclusive are left out. A call without a number means that no potency is given here. The source made the active and inactive calls. The call rests on the fitted dose curve; in most records, active means well fitted inhibition curve with a large enough effect; inconclusive means small, poorly fitted or top-dose-only effect; inactive means flat fitted curve, though single readings scatter.

Each molecule was assayed against Calcium and integrin-binding protein 1 (Homo sapiens) (UniProt Q99828) (assay: Primary qHTS for Identification of Calcium Integrin Binding Protein 1 (CIB1) Competitor (AID 1508620;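 further: GST tagged CIB1 binding a fluorescein labelled alphaIIb integrin peptide tracer; top concentration of the series differs between compounds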)). Settings: CIB1-GST / FITC-alphaIIb peptide fluorescence polarization; series mostly up to 114 µM.
How it was run: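 Fluorescence polarization competition: CIB1-GST (1 uM final) preincubated with compound 15 min at room temperature, then FITC-labeled alphaIIb peptide (100 nM final) added for another 15 min. Polarization read at Ex 480/Em 540.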

Chain of Calcium and integrin-binding protein 1 (Homo sapiens) (Q99828 whole entry, looked up): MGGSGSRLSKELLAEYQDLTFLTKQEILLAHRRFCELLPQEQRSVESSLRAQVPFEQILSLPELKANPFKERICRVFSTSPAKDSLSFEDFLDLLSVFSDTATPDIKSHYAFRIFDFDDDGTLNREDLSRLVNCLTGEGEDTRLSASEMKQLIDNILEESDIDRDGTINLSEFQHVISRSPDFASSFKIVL

Compound	Potency
Cc1cc(NS(=O)(=O)c2ccc(NC(=O)Cc3ccc(C)c(F)c3)cc2)no1	inactive
Cc1c(P(=S)(c2ccccc2)c2ccccc2)[n+]2ccccc2n1CCCCc1ccccc1	inactive
O=C(Nc1ccc(Br)c(Br)c1)Nc1nnc(-c2cccnc2)s1	inactive
O=C1CCc2cc([S+](=O)([O-])Nc3ccc(N[S+](=O)([O-])c4ccc5c(c4)CCC(=O)N5)cc3)ccc2N1	inactive
Cc1cnc(-c2ccccc2C(C)C)nc1N(C)Cc1ccc(-c2cccnc2)cc1	inactive
CN(C)c1ccc2c(=O)n3nc(Nc4ccc5c(c4)CCC5)sc3nc2c1	inactive
Cc1cc2c(s1)c1cnn(Cc3cccc([N+](=O)[O-])c3)c(=O)c1n2C	inactive
COc1ccc(C2c3c(N)nc(Cc4ccccc4)nc3Oc3ccc4ccccc4c32)cc1OC (stereo not given)	inactive
CC(=O)Nc1sc2c(c1-c1cc3ccccc3s1)CCNC2	inactive
O=C(Nc1ccc(-c2ccccc2)cc1)Nc1nnc(-c2ccncc2)s1	inactive
COc1cc(OC)c(C(CC(=O)N2CC(C)CC(C)C2)c2ccc3c(c2)OCO3)c(OCC#N)c1 (stereo not given)	inactive
CCOc1ccc(CCNC(=O)c2cc3sccc3n2CCN2CCN(C)CC2)cc1OCC	inactive
COc1cc(NC(=O)c2cnn3c(C)cc(C)nc23)cc(OC)c1OC	inactive
CC(=O)Nc1cccc(S(=O)(=O)N2CCN(S(=O)(=O)c3ccc4c(c3)OCCO4)CC2)c1	inactive
O=C1CCCC2=C1C(c1[nH]ncc1Cl)N=C(Nc1nc3cc(F)ccc3o1)N2 (stereo not given)	inactive
O=C1NC(=O)/C(=C/c2cccn2-c2ccc(P(O)O)cc2)N1	inactive
COc1cccc(OC2=NS(=O)(=O)c3ccccc32)c1	inactive
O=C(CNC(=O)c1ccccc1)N[C@@H](C(=O)Nc1cc(C(F)(F)F)ccc1Cl)c1ccccc1	inactive
Cn1c2ccsc2c2ncn(Cc3ccccc3F)c(=O)c21	inactive
N#CN1CCC(NC(=O)c2cccc(C(F)(F)F)c2)CC1	inactive

Compound	Potency
N#CN1CCC(NS(=O)(=O)c2ccc(C(F)(F)F)cc2)CC1	inactive
O=C1c2ccccc2C(=O)N1c1ccc(O)cc1	inactive
COc1ccc(S(=O)(=O)N2CCN(S(=O)(=O)c3c(F)cccc3F)CC2)cc1	inactive
CONC(=O)C[C@@H](C#N)NC(=O)[C@@H]1CCCN1C(=O)[C@@H](NC(=O)c1ccc(N)c(Cl)c1)C(C)(C)C	inactive
COc1cc(N2C(=O)c3ccccc3C2=O)c2ncccc2c1	inactive
Cc1csc(CNc2ncnc3ccc(-c4cccc(Cl)c4)cc23)c1	inactive
COc1ccc(C2Cc3ccccc3C(=O)N2Cc2ccccc2)cc1COc1ccc(NC(C)=O)cc1 (stereo not given)	inactive
O=C1CCc2cc(S(=O)(=O)Nc3ccccc3F)ccc2N1	inactive
COc1cccc(-c2csc3ncnc(Sc4nnnn4C)c23)c1	inactive
O=C(COC(=O)CNC(=O)C1CCCCC1)Nc1cc(C(F)(F)F)ccc1Cl	inactive
Cc1cnc(-c2ccccc2N(C)C)nc1NCc1ccc(-c2cccnc2)cc1	inactive
NC(=O)C1CCN(c2nc(-c3cccc(C(F)(F)F)c3)cs2)CC1	inactive
Cn1c2ccsc2c2cnn(Cc3ccccc3F)c(=O)c21	inactive
O=C(Nc1ncc(Cc2ccc(C(F)(F)F)cc2)s1)c1cccc(-c2ccccc2)c1	inactive
O=C(O)c1ccc2c(c1)C(=O)N(CCc1ccc(O)cc1)C2=O	inactive
NC(=O)C1CCN(c2ncc(-c3cccc(N4CCOCC4)c3)s2)CC1	inactive
Cc1ccnc(NC(=S)N2CCc3cccc(C(F)(F)F)c3C2)c1	inactive
CC(=O)NC(c1cc(Cl)c2cccnc2c1O)C(C)C (stereo not given)	inactive
CN1C(=O)NC(c2ccccc2Cl)C2=C1CCCC2=O (stereo not given)	inactive
CCNC(=O)c1ccc(-c2ccc3ncnc(NCc4ccc(C)o4)c3c2)o1	inactive
